# PubChem BioAssay AID463173 (ICCB-Longwood Screening Facility, Harvard Medical School, 2010)
# In all, about 52,000 compounds went through this assay and about 4,300 (8.3%) were called active. The full list was thinned out, with actives kept by preference. Unmarked numbers belong to inactive results. Cut-off read from the data, not from the text of the source: active = survival mostly below about 52% (no sharp cut-off); inactive = mostly above about 56%.
# Tested on: DeltatarO mutant
# Test: growth inhibition of S. aureus wild type versus tarO mutant, primary screen, teichoic acid synthesis inhibitors, RN4220, OD600 (AID 463173)
# Settings: OD600, 18 h, active compounds read low, screened at 18.75 µg/mL (by protocol)
row,SMILES,survival
1,CCOc1ccc(CCNC(=O)c2ccc(Cn3c(=O)c4cccn4c4cccnc43)cc2)cc1,93%
2,Cc1ccccc1Cc1c(C)nc2nc(SCC(=O)NCCc3ccc(Cl)cc3)nn2c1C,67%
3,COc1ccc(-c2nc3sc(CCNC(=O)Cc4ccc(F)cc4)c(C)n3n2)cc1,94%
4,O=C(c1ccccc1)n1nc(-c2ccc(Cl)cc2)nc1NCc1ccco1,23% (active)
5,COCCn1c(C)cc(O)c(C(c2ccccc2)N2CCN(CCO)CC2)c1=O (stereo not given),32% (active)
6,Cc1cc(NC(=O)CC(C)C)no1,69%
7,O=C1CCc2cc(S(=O)(=O)NC(C(=O)Nc3ccc(F)cc3)c3ccccc3)ccc2N1 (stereo not given),100%
8,Cc1ccc(C(=O)N2CCN(c3ccccc3)CC2)cc1,87%
9,Cc1cccc(N2CCN(c3ncnc4c3nc3n4CCCCC3)CC2C)c1 (stereo not given),101%
10,COc1ccc(OC)c(CNC(=O)c2c(C)oc3ncn(CC(C)C)c(=O)c23)c1,89%
11,O=C(CSc1nc2ccsc2c(=O)n1Cc1ccccc1F)NCc1ccccc1,122%
12,CCOc1ccc(C(C(=O)NC2CCCC2)N(Cc2ccco2)C(=O)Cn2nnc3ccccc32)cc1OC (stereo not given),110%
13,CCN(CC)c1ccc(-c2nc(-c3ccccc3C)no2)cc1[N+](=O)[O-],68%
14,Cc1ccc2c(c1)-c1onc(C(=O)N3CCN(c4ccc(Cl)cc4)CC3)c1CO2,63%
15,O=C(c1cc2nc(-c3ccccc3)cc(C(F)(F)F)n2n1)N1CCCC1,78%
16,O=C(NCCc1ccc(F)cc1)C(=O)NCC(c1ccco1)S(=O)(=O)c1cccs1 (stereo not given),66%
17,CCOc1ccc(-n2ccn3c(CC(C)CC(=O)O)nnc3c2=O)cc1 (stereo not given),182%
18,CCc1cccc(-n2nnc(-c3nsc(NC(=O)c4cccs4)n3)c2C)c1,-5% (active)
19,CNC(=S)N1C2CCC1CC(NC(=O)NC13CC4CC(CC(C4)C1)C3)C2 (stereo not given),79%
20,O=C(c1ccc(Cl)cc1)C1CCN(C(=O)N2CCOCC2)CC1,66%
21,COc1ccc(CNC(=O)C2CCN(S(=O)(=O)c3ccc(F)cc3)CC2)cc1,71%
22,C=Cc1ccc(Cn2c(=O)cc(C)c3c(C)nn(-c4ccccc4)c32)cc1,17% (active)
23,COc1ccc(Nc2oc(-c3ccc(COc4cccc(C)c4)o3)nc2C#N)cc1,109%
24,COc1ccccc1C(=O)Nc1ccc(OCc2cc(=O)n3cccc(C)c3n2)cc1,94%
25,O=C(Cn1cnc(S(=O)(=O)N2CCCC2)c1)Nc1cccc(F)c1,91%
26,CC(C)c1ccc(S(=O)(=O)Nc2ccc(O)c(Sc3nc4ccccc4s3)c2)cc1,1% (active)
27,CCN1C(=O)c2ccccc2S(=O)(=O)c2ccc(C(=O)NCc3ccc(C)cc3)cc21,61%

row,SMILES,survival
1,CCN(c1ccccc1)S(=O)(=O)c1nnc(NC(=O)c2ccccc2OC)s1,47%
2,Cc1ccc(C2C=C(c3ccccc3)Nc3nc(NS(=O)(=O)c4ccccc4)nn32)cc1 (stereo not given),68%
3,CCCCCn1c(=O)[nH]c2cc(C(=O)N3CCN(c4cccc(C(F)(F)F)c4)CC3)ccc2c1=O,66%
4,Brc1cccc(-c2cnn3c(-c4ccccc4)cc(-c4ccccc4)nc23)c1,74%
5,CCC(C)NC(=O)CCCc1nnc2n(CC(C)C)c(=O)c3sccc3n12 (stereo not given),94%
6,Cc1cccc(CNC(=O)Cn2ccc3cc(S(=O)(=O)N4CCC(C)CC4)ccc32)c1,76%
7,Cc1ccc(CN2CCCN(CC(=O)Nc3ccc(C)cc3C)S2(=O)=O)cc1,89%
8,Cc1ccc2nc(CSc3nnc(NC(=O)COc4ccccc4)s3)cc(=O)n2c1,67%
9,Cc1nnc(N2CCC(C(=O)N3CCCCC3)CC2)c2nn(-c3ccc(Cl)cc3)c(C)c12,95%
10,Cc1ccc(N2C(=O)CSC23C(=O)N(CC(=O)NC2CCCCC2)c2ccccc23)cc1 (stereo not given),79%
11,O=C(c1cc2cc3ccc(Cl)cc3nc2o1)N1CCN(c2cccc(Cl)c2)CC1,46% (active)
12,CCc1ccc(-n2nc(C)c3c(C(=O)Nc4cc(OC)cc(OC)c4)cc(C)nc32)cc1,102%
13,Cc1ccc(C(=O)CSc2nc(-c3ccccc3)nc3c2CCCC3)c(C)c1,47%
14,Cc1nn(-c2nc(-c3ccccc3)cc(C(F)(F)F)n2)c(C)c1Cl,5% (active)
15,CCc1ccc2c(c1)c(=O)c(C(=O)c1ccc(C)cc1)cn2CC(=O)Nc1ccc2c(c1)OCCO2,61%
16,COc1ccccc1CNC(=O)Cn1nc(C)c2nn(-c3ccc(Cl)cc3)c(C)c2c1=O,63%
17,Cc1ccc2nc(NC(=O)CSc3nccn3Cc3ccccc3)sc2c1,37% (active)
18,O=C1CS/C(=N/c2nc(-c3ccccc3)cs2)N1,83%
19,O=C(CSc1nc2c([nH]c3ccccc32)c(=O)n1-c1ccccc1)c1ccccc1,77%
20,COc1cccc(/C=C/c2nc(C#N)c(NCCc3ccc(OC)c(OC)c3)o2)c1,41% (active)
21,CCOC(=O)c1cnc2c(C)c(Cl)ccc2c1NCCc1ccc(OC)c(OC)c1,17% (active)
22,CCOc1ccc(-n2nc(CO)c(C(=O)NCc3ccccn3)n2)cc1,53%
23,COc1ccccc1CNC(=O)C(C)n1ccc2cc(S(=O)(=O)N3CCCC3)ccc21 (stereo not given),81%
24,COc1ccc(CNC(=O)CCCc2nnc3n(CCC(C)C)c(=O)c4sccc4n23)cc1,93%
25,O=C(CCc1ccccc1)NCc1ccc2c(c1)CCN2C(=O)c1ccc(Cl)cc1,77%
26,Cc1cccc(NC(=O)N2CCN(C(=O)c3nsc4ccccc34)CC2)c1C,88%
27,CCOC(=O)c1c(C)[nH]c(C)c1S(=O)(=O)N1CCC(C(=O)NCc2ccc(C)cc2)CC1,72%

row,SMILES,survival
1,COc1ccc(Cn2c(=O)c3ccccc3n3c(-c4ccc(C)cc4)nnc23)cc1,90%
2,COc1cc(C(CC(=O)NCc2ccccc2)N2Cc3ccccc3C2=O)cc(OC)c1OC (stereo not given),135%
3,CCSc1nc2c([nH]c3ccccc32)c(=O)n1-c1ccc(OC)cc1,46% (active)
4,COc1cccc(NC(=O)Cn2nnc(C(=O)NCCc3ccccc3)c2N)c1,144%
5,CCc1cccc(CC)c1NC1=NS(=O)(=O)c2ccccc21,70%
6,Cn1ncc(C(=O)N2CCN(c3ccccc3)CC2)c1C1CCN(C(=O)OC(C)(C)C)CC1,78%
7,COc1cccc(NC(=O)c2cc(CN3CCOCC3)on2)c1,88%
8,CCCCNC(=O)[C@@H](c1ccccc1)N1Cc2ccccc2C1=O,54%
9,CCOc1ccc(C2C(=O)N(C3CCCCCC3)CC(=O)N2Cc2ccc(C)cc2)cc1OC (stereo not given),96%
10,COc1ccccc1-c1noc(-c2ccc(NCc3cccnc3)c([N+](=O)[O-])c2)n1,47%
11,CN(C)c1ccc(-c2noc(C3CC(=O)N(c4ccc5c(c4)OCCO5)C3)n2)cc1 (stereo not given),92%
12,Cc1oc2ccc(NS(=O)(=O)c3ccc(F)cc3)cc2c1C(=O)O,193%
13,Cc1ccc(C(=O)Nc2ccccc2)cc1S(=O)(=O)Nc1ccccc1,46% (active)
14,Cc1ccc(C(c2sc3nc(-c4ccco4)nn3c2O)N2CCC3(CC2)OCCO3)cc1 (stereo not given),78%
15,COCCN(CCOC)c1ncnc2c1c(-c1ccccc1)cn2-c1ccc(C)c(Cl)c1,67%
16,CCCN(CCC)C(=O)Cn1c(=O)n(CCCCCC(=O)NCc2ccccc2Cl)c(=O)c2sccc21,81%
17,Cc1ccc(NC(=O)N2CCN(C(=O)c3nsc4ccccc34)CC2)cc1C,-5% (active)
18,CCOC(=O)c1ccccc1NS(=O)(=O)c1ccc(N2CCCCS2(=O)=O)cc1,90%
19,CCOC(=O)C1CCCN(S(=O)(=O)c2ccc3c(c2)N(C)C(=O)CC(=O)N3C)C1 (stereo not given),106%
20,O=S(=O)(Nc1ccc(-c2ccc(N3CCCC3)nn2)cc1)c1ccc(OC(F)(F)F)cc1,-4% (active)
21,CCN(CC)c1ccc2cc(-c3nc(-c4ccccc4F)no3)c(=O)oc2c1,101%
22,COc1ccc(C(=O)Nc2nc(-c3nnn(-c4cc(OC)ccc4OC)c3C)ns2)cc1,109%
23,COc1ccc(OC)c(S(=O)(=O)NCC(c2ccco2)S(=O)(=O)c2ccccc2)c1 (stereo not given),94%
24,Cc1cccc(C)c1Nc1nc2ccccc2nc1NS(=O)(=O)c1ccccc1,79%
25,CCCCN(CC)CCNC(=O)CN1C(=O)COc2ccc(S(=O)(=O)N3CCOCC3)cc21,86%
26,COc1cccc(-n2c(SCC(=O)Nc3nnc(C)s3)nc3c([nH]c4ccccc43)c2=O)c1,60%
27,Cc1ccccc1NC(=O)c1c(NC(=O)Cc2ccccc2)sc2c1CCC2,29% (active)

row,SMILES,survival
1,COc1cccc(C(=O)Nc2ccc3nc(N4CCC(C)CC4)cc(C)c3c2)c1,47%
2,Cc1ccccc1Cn1c2ccccc2c2cnn(CC(=O)NCCc3ccccc3)c(=O)c21,96%
3,Cc1c(C(=O)NCc2ccc(Cl)cc2)oc2ccc3c(c12)C(=O)CC(C)(C)O3,53% (active)
4,O=C(c1ccccc1)N(Cc1ccco1)Cc1cccs1,41% (active)
5,CC1(c2ccc(Cl)cc2)NC(=O)CS1 (stereo not given),96%
6,CCOc1ccc(Nc2oc(/C=C/c3ccc(OC)c(OC)c3)nc2C#N)cc1,55% (active)
7,O=S(=O)(NCCc1nnc2ccc(SCc3ccc(C(F)(F)F)cc3)nn12)c1ccccc1,67%
8,CC1CCC(C(=O)NC(C(=O)OCC(=O)c2ccccc2)C(C)C)CC1 (stereo not given),75%
9,CCc1ccc(OCC(=O)Nc2ccc3c(c2)c2ccccc2n3CC)cc1,51%
10,Cc1ccc(-n2ncc3c(NCCc4ccccc4)ncnc32)cc1Cl,65%
11,O=C(NCCN1CCOCC1)c1ccncc1,96%
12,Cc1cc(C)c2[nH]c(=O)c(CN(Cc3ccco3)C(=S)NCCCN3CCOCC3)cc2c1,78%
13,CC(CNC(=O)c1ccc2c(c1)nc1n2CCCCC1)c1ccccc1 (stereo not given),62%
14,CCc1ccc2c(c1)NC(c1ccc(C)cc1)=NC(c1cccs1)=N2,68%
15,Cc1ccc(Cn2c(CNC(=O)c3cccc(C)c3)nc3ccccc32)cc1,96%
16,Clc1cccc(N2CCN(c3nc4ccccc4n4cnnc34)CC2)c1,62%
17,CCCCS(=O)(=O)c1oc(-c2ccc(F)cc2)nc1S(=O)(=O)c1ccccc1,4% (active)
18,CCc1nnc(SCc2nc(-c3ccc(OC)c(OC)c3)oc2C)c2cc3sc(C)cc3n12,69%
19,O=C(NCc1cccc(F)c1)C1CCN(c2nn3cc(-c4ccc(F)cc4)nc3s2)CC1,87%
20,COc1ccccc1CNC(=O)CCc1c(C)nc2cc(-c3ccc(Cl)cc3)nn2c1C,129%
21,COc1ccc(OCC(=O)Nc2ccc(O)c(-c3nc4ccccc4s3)c2)cc1,43% (active)
22,COc1ccc(NC(=O)Cn2c(=O)n(-c3cc(C)cc(C)c3)c(=O)c3oc4ccccc4c32)cc1OC,68%
23,CCCCN(Cc1cc2cc(C)ccc2[nH]c1=O)C(=O)c1cccc(Cl)c1,72%
24,Cc1ccccc1CN1CCc2nc(N3CCN(c4ccccn4)CC3)ncc2C1,94%
